# Shown are actives, neighbours in structure and some others; about 2.4% of the full set was active somewhere.
# Arbovirus anti – antivirals against arbovirus infection; arbovirus infection cell-based antiviral screen; inhibition, % at 10 µM; 0.37% of 200,000 active; AID 1251; in the data active = inhibition above about 30%
# MEKK2 mut-MEK5 – signal of MEK5 binding to mutant human MEKK2 PB1 domain; bead flow cytometry, Alexa488-MEK5 binding to MEKK2 mutant; 0.35% of 290,000 active; percent response, % at 10 µM; AID 1530; in the data active = percent response above about 24%, passing the limit was not always enough
# MEKK2wt PB1 HTS – raises or lowers MEK5 binding to wildtype human MEKK2 PB1 domain; 1.1% of 290,000 active; binding response (% of control), % at 10 µM; Q9Y2U5; AID 1531; bead flow cytometry, Alexa488-MEK5 binding to MEKK2 WT; actives lie on both sides; in the data active = binding response below about 67% or above about 130%
# Pf gamet viab – kills late stage P. falciparum gametocytes; AID 743093; P. falciparum stage V gametocytes, ATP luminescence, 24 h; 0.065% of 150,000 active; inhibition, % at 10.9 µM;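 active = inhibition above the mean plus 3 SD of compounds within the control limits, set per campaign, cut at about 38% in these data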
# MEKK3 PB1 HTS – raises or lowers MEK5 binding to the human MEKK3 PB1 domain; 1.4% of 290,000 active; bead-based flow cytometry, Alexa488-MEK5 binding to MEKK3; actives lie on both sides; 0 = blocked by unlabeled MEK5, 100 = vehicle; binding response (% of control), % at 10 µM; Q99759;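 active = binding response more than 3 SD above or below the average of its plate-row segment, actives on both sides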;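 note: Alexa488 bead fluorescence after subtracting the streptavidin-only scavenger bead signal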
# Target sequence (Q99759 whole entry, looked up, the tested form may be a part): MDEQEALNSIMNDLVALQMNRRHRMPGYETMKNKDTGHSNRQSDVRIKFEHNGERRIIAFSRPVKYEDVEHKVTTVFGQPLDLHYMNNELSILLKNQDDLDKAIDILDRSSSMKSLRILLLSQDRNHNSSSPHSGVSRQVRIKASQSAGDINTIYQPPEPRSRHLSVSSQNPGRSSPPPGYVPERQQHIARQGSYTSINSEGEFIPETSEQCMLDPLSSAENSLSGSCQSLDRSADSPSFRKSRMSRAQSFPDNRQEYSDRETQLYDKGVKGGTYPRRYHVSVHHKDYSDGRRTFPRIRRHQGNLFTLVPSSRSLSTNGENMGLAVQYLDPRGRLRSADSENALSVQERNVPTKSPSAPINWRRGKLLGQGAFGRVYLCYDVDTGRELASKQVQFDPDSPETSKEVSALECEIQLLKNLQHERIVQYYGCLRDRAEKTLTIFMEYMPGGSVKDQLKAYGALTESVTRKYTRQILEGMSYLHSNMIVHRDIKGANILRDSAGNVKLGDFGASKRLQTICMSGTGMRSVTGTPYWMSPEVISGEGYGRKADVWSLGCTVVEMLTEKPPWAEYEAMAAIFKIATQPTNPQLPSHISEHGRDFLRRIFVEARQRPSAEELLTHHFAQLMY
# MEKK2wt confirm – raises or lowers MEK5 binding to wildtype human MEKK2, retest. binding response (% of control), % at 10 µM. 2.4% of 5,900 active. shares compounds with MEKK3 PB1 HTS. bead flow cytometry, Alexa488-MEK5 binding to MEKK2 WT; actives lie on both sides; in the data active = binding response below about 16% or above about 210%; inactive = in between
# MEKK2mut confirm – signal of MEK5 binding to mutant human MEKK2, retest | shares compounds with MEKK3 PB1 HTS | bead flow cytometry, Alexa488-MEK5 binding to MEKK2 mutant | percent response, % at 10 µM | 2% of 5,900 active | AID 1893; in the data active = percent response mostly above about 71%, no sharp cut-off; inactive = mostly below about 38%;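 note: higher means compound restores mutant binding toward wildtype level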
# MEKK3 confirm – confirmation of inhibitors of MEK5 binding to human MEKK3 | bead flow cytometry, Alexa488-MEK5 binding to MEKK3; stronger effect = lower value | 1.8% of 5,900 active | binding response (% of control), % at 10 µM | shares compounds with MEKK3 PB1 HTS;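 active = binding response below 72% of control, or above a set upper limit, though filed actives all read lower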
# A number is an active result; . = inactive; / = no result shown; [ ] = another dose, or the depositor's remark.
SMILES,Arbovirus anti,MEKK2 mut-MEK5,MEKK2wt PB1 HTS,Pf gamet viab,MEKK3 PB1 HTS,MEKK2wt confirm,MEKK2mut confirm,MEKK3 confirm
CCOC(=O)c1c(C)n(-c2ccc(OC)cc2)c2ccc(O)c(CN(C)C)c12,/,.,.,.,.,/,/,/
COCCNC(=O)/C(C#N)=C1\N=C(NC(=O)c2cccs2)c2ccccc21,/,.,.,/,.,/,/,/
CC(=O)Nc1ccc(S(=O)(=O)N2CCN(c3cc(C)nc4ccccc34)CC2)cc1,.,.,.,/,.,/,/,/
CCOC(=O)C(NCc1ccco1)(NC(=O)c1ccccc1)C(F)(F)F (centres undefined),.,.,.,/,133,.,.,.
CN(C)CC(C)(C)CNC(=S)NCc1ccc2c(c1)OCO2,.,.,.,.,128,.,.,.
O=C1OC(c2cccc([N+](=O)[O-])c2)C2(CCCC2)C(=O)C12CCCCC2 (centres undefined),.,.,.,/,142,.,.,.
CCOc1ccc2nc(N(CCCN(C)C)C(=O)c3ccc(S(=O)(=O)N4CCc5ccccc5C4)cc3)sc2c1,/,.,168,/,.,.,.,.
Cc1cccc(N2CCC(N=CN(C)C)=N2)c1,.,.,.,.,.,/,/,/
S=C(NCCC(c1ccccc1)c1ccccc1)Nc1cccc(Cl)c1,.,32.0,5.0,/,.,.,.,.
COc1cccc(C(N)=O)c1OC(=O)Cc1ccccc1F,/,.,.,/,.,/,/,/
OCCCCCNc1ncnc2ccccc12,.,.,.,.,128,.,.,.
COc1ccc(N2CCN(c3cc(C)c4cccc(C)c4n3)CC2)cc1,.,.,.,.,67[inhibitor],.,.,.
COCCCNC(=O)CN(CCc1ccccc1)S(=O)(=O)c1ccccc1,.,.,.,.,.,/,/,/
CCN1CCN(C(c2ccc(C(F)(F)F)cc2)c2ccc3cccnc3c2O)CC1 (centres undefined),/,40,164,/,.,.,.,.
NC1=NC[C@H](c2ccccc2)N1CCCCC1CCCCC1,/,.,146.0,.,.,.,.,.
O=c1ncn(-c2cccc(Cl)c2)c2ccccc12,/,/,/,.,/,/,/,/
Cc1ccc(SCCNC(=O)/C=C/c2ccc([N+](=O)[O-])cc2)cc1,.,.,1.0[inhibitor],.,0.0[inhibitor],.,.,.
C=CCSC1=N/C(=C\c2cccnc2)C(=O)N1c1ccc(OC)cc1,.,.,.,.,.,/,/,/
CN(Cc1ccon1)C(=O)CC1C(=O)NCCN1CC1CCCCC1 (centres undefined),.,.,.,.,.,/,/,/
COC(=O)NNC(=O)c1ccccc1OC,.,.,.,.,.,/,/,/
Cc1cc(C(=O)COc2cccnc2[N+](=O)[O-])c(C)n1-c1ccccc1,.,.,.,.,.,/,/,/
Cn1ccnc1SCC(=O)N1CCN(S(=O)(=O)c2ccccc2)CC1,.,.,4.0[inhibitor],.,4.0[inhibitor],.,.,.
COc1ccc(C(CCN2CCOCC2)c2c(OC)cc(OC)c3c(C)cc(=O)oc23)cc1 (centres undefined),/,.,151,.,.,.,.,.
CN(C)S(=O)(=O)c1ccc(NC(=O)C2CC3C=CC2C3)cc1 (centres undefined),.,.,9.0[inhibitor],.,3.0[inhibitor],.,.,.
COc1ccc(-n2nc(C(=O)NCC(=O)NCCCN3CCC(C)CC3)c3ccccc3c2=O)cc1Cl,/,.,.,/,.,/,/,/
SMILES,Arbovirus anti,MEKK2 mut-MEK5,MEKK2wt PB1 HTS,Pf gamet viab,MEKK3 PB1 HTS,MEKK2wt confirm,MEKK2mut confirm,MEKK3 confirm
O=C(COc1cccnc1[N+](=O)[O-])N1CCN(S(=O)(=O)c2ccccc2)CC1,.,.,.,/,145.0,.,.,.
Cc1ccc2nc(N(CCCN(C)C)C(=O)c3ccc4ncsc4c3)sc2c1,/,.,.,/,.,/,/,/
CN(/N=C/c1ccncc1)c1cnc2ccccc2n1,.,.,.,.,74.0[inhibitor],.,.,.
Cc1cc(-c2csc(N)n2)c(C)n1C,.,.,.,/,.,/,/,/
c1ccc(Cc2ccc(OCCCNC3CCCC3)cc2)cc1,.,.,138,/,.,.,.,.
Cc1c(CN2CCC(CO)(CCOc3ccccc3)CC2)[nH]c2c(Cl)cccc12,.,.,240,.,.,.,.,.
CN1CCN(C(=O)C2=C[C@H](c3csc4ccccc34)C[C@H](OCCCCO)O2)CC1,.,.,.,.,.,/,/,/
CCN1CCc2nc(NC(=O)CC(c3ccccc3)c3ccccc3)sc2C1,.,44,183,/,.,.,.,.
COc1ccc(Nc2nc(C)c3ccccc3n2)cc1,.,.,140,.,.,.,.,.
Cc1ccc(N=Cc2c(O)[nH]c3ccccc23)c([N+](=O)[O-])c1,.,.,.,.,.,/,/,/
O=S(=O)(c1ccc(C(F)(F)F)cc1)N1CCCN(c2ccc(C(F)(F)F)cn2)CC1,/,.,46[inhibitor],.,47[inhibitor],.,.,.
Nc1ccc2nc(SCC(=O)Nc3ccc(N4CCOCC4)c(Cl)c3)sc2c1,.,.,.,.,135,.,.,.
COCCCNCCOCCSc1ccc(Cl)cc1,.,.,.,.,.,/,/,/
CCOC(=O)N1CCN(S(=O)(=O)c2ccc(C(=O)N(CCCN(C)C)c3nc4ccc(Cl)cc4s3)cc2)CC1,/,30,153,/,.,.,.,.
O=C(Nc1cccc(S(=O)(=O)N2CCCCC2)c1)Nc1ccc(Cl)cc1Cl,.,.,141.0,.,153.0,.,.,.
Cc1ccc(-n2[nH]c(C)c(C=Nc3ccc(S(=O)(=O)Nc4nccs4)cc3)c2=O)cc1,.,.,.,/,.,/,/,/
O=C(C[n+]1cc(-c2ccccc2)n2c1CCC2)Nc1nc(-c2ccccc2)cs1,.,.,166,.,.,.,.,.
COc1ccc(-c2ccnc(SCC(=O)N3CCN(c4ccccc4)CC3)n2)cc1,/,.,.,.,137,.,.,.
CC(C)OCCCNC(=O)CCN1C(=O)COc2ccccc21,.,.,-2.0[inhibitor],.,1.0[inhibitor],.,.,.
CCN1CCN(c2ccc(NC(=O)CCc3c(C)nc4c(-c5ccccc5)c(C)nn4c3C)cc2)CC1,.,.,138,/,.,.,.,.
Cc1c(N2C(=O)CS/C2=N\N=C\c2ccc(Cl)cc2)c(=O)n(-c2ccccc2)n1C,.,.,.,.,.,/,/,/
Cc1ccc(NS(=O)(=O)c2cccc(C(=O)N/N=C/c3c(C)nn(-c4ccccc4)c3N3CCCC3)c2)c(C)c1,.,.,.,.,.,/,/,/
CCc1nc2ccccc2c(C(=O)OCC(=O)NC(=O)c2cccn2C)c1C,/,.,.,.,67[inhibitor],.,.,.
Cc1ccc(Cl)cc1NC(=O)CCCN1C(=O)c2cccnc2C1=O,.,.,.,/,.,/,/,/
O=C(/C=C/c1c[nH]c2ccccc12)c1ccccc1,.,.,.,.,136.0,.,.,.
